HPGD block: inhibitors of human 15-hydroxyprostaglandin dehydrogenase (HPGD); P15428; purified HPGD, NADH fluorescence kinetic, PGE2 substrate; Potency, µM, inactives show at the top dose activity change, negative = inhibition, hits mostly inhibitors; 150,000 compounds, 4.3% hits; active means well fitted inhibition curve with a large enough effect, not every such curve was filed as active; inconclusive means small, poorly fitted or top-dose-only effect, or another doubt; inactive means no such curve, though single readings can be large or run the other way; further: potency means the concentration at half of the fitted maximal effect
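20 nM HPGD preincubated 15 min at room temperature with compound in 50 mM Tris-HCl pH 8, 0.01% Tween 20. Started with 1 mM NAD+ and 30 uM prostaglandin E2; NADH fluorescence (360/450 nm) read 5 times over 30-s intervals, last minus first.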
IMPase inh: IMPase inhibition in cells; P97697; CHO-M1 cells, IP1 accumulation, HTRF TR-FRET ratio; inhibition (IP1 accumulation), % at 46.1 µM; 120,000 tested, under 10 active; active means well fitted curve in the direction sought with a large enough effect in the signal ratio, not every such curve was filed as active; inconclusive means small, poorly fitted or top-dose-only effect, or a change in a side signal; inactive means no such curve, though single readings can be large or run the other way; the % refers to the signal ratio;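 further: cells stimulated with carbachol in lithium chloride buffer; plate controls were DMSO basal wells for no effect and reference inhibitor wells for full effect; higher means more IMPase inhibition seen as more IP1 and lower FRET ratio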
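Elevated IP1 in lysates lowers TR-FRET signal (665/620 ratio and 620 channel reported). Cells were CHO-M1, given carbachol (50 uM as added) plus 50mM LiCl, pH 7.4, 30 min, 37C; compounds titrated up to 46 uM; AC50 by Hill equation.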
15-hLO-2 inh: 15-hLO-2 (ALOX15B) enzyme inhibition; 110,000 compounds, 0.56% hits; O15296; AID 881; purified 15hLO-2, xylenol orange hydroperoxide absorbance; Potency, µM (top dose mostly 57.1 µM), for the others: at the top dose activity change, negative = inhibition, usual class: inhibitors; further: potency means the concentration at half of the fitted maximal effect; nearly all actives have a fitted effect of over 60% in size
Target sequence (O15296 whole entry, looked up): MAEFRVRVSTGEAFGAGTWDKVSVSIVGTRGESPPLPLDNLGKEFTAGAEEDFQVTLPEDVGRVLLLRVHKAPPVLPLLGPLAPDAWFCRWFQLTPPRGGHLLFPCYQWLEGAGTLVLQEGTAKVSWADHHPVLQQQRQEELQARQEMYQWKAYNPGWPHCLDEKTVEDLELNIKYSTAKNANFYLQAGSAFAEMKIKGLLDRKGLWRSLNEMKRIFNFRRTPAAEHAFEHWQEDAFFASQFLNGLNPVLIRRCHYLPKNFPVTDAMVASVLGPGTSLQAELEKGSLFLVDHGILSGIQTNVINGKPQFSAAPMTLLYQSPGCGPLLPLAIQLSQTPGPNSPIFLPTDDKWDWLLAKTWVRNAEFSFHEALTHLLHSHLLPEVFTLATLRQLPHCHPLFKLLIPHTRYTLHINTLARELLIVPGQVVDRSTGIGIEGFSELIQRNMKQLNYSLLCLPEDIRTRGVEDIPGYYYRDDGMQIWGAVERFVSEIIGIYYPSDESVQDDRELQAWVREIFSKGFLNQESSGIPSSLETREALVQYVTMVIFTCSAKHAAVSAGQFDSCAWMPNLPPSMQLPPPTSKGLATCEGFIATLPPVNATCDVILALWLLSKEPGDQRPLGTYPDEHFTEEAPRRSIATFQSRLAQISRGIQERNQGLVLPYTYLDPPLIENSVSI
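Purified human 15hLO-2 (50 nM) preincubated 15 min with compound, then 45 uM arachidonic acid for 90 min at RT in 25 mM Hepes pH 7.5, 0.01% Triton X-100. Hydroperoxide detected by Fe-xylenol orange; 573/405 nm absorbance ratio.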
12-hLO inh: inhibitors of human 12-lipoxygenase (ALOX12) | purified 12-hLO, xylenol orange hydroperoxide absorbance | Potency, µM (highest dose often 57.1 µM), without a hit: at the top dose activity change, negative = inhibition, most hits filed as inhibitors | 150,000 compounds, 0.12% hits | AID 1452; further: potency means the concentration at half of the fitted maximal effect; nearly all actives have a fitted effect of over 55% in size
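150 nM 12hLO, 25 mM Hepes pH 7.0 + 0.01% Triton X-100; cpd preinc 15 min RT; 40 uM arachidonic acid, 30 min RT; Fe-XO 30 min; A573/A405 ratio as read-out.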
IMPase Li inh: membrane-permeable IMPase blocker, potentiated with lithium; CHO-M1 cells, IP1 TR-FRET (IP-One), carbachol + lithium; Potency, µM (series often up to 59.4 µM), for inactives: at the top dose activity, negative = IMPase inhibition, most hits filed as inhibitors; 210,000 compounds, 0.35% hits;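 further: IP1 builds up when IMPase is blocked and the TR-FRET signal falls; potency means the concentration at half of the fitted maximal effect; plate controls were basal vehicle for no effect and high inhibitor control for full effect; nearly all actives have a fitted effect of over 50% in size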
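CHO-M1, 2000 cells/well, 16–30 h culture; cpd + low Li+, 30 min 37C; lysis with d2-IP1/Eu-anti-IP1 Ab, 10 min RT; TR-FRET 665/620 ratio and 620 channel; AC50 via Hill.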
PNC inhibitor: inhibitors of perinucleolar compartment assembly. PC3M PTB-GFP, PNC prevalence imaging, 16 h; active compounds read low. activity change (PNC), negative = inhibition, % at 10 µM. 140,000 compounds, 3.1% hits;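 active means readout at or below -70, meaning at least 70% loss of cells showing the perinucleolar compartment, a nuclear body marking cancer cells; inconclusive means readout between -30 and a set limit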;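 further: plate controls were DMSO wells for no effect and camptothecin positive control wells for full effect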
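PC3M cells stably expressing PTB-GFP, 750–1000 cells/well, treated 16 h at 37 °C with compound (23 nl of library stock), in duplicate. After paraformaldehyde fixation and Hoechst stain, imaged at 20x; PNC prevalence scored by image analysis.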
An asterisk follows results filed as active; ? = inconclusive; / = not tested or not shown; [ ] = remark or other dose. Shown are actives, neighbours in structure and some others; about 5.3% of the full set was active somewhere. Unless noted, the call rests on the fitted dose curve; in most records, active means well fitted curve in the direction sought with a large enough effect; inconclusive means small, poorly fitted or top-dose-only effect, or another doubt; inactive means no such curve, though single readings can be large; an effect the other way counts as inactive or inconclusive. Unless noted, on the % scale 0 is the no-effect control and ±100 the full control effect.

SMILES	HPGD block	IMPase inh	15-hLO-2 inh	12-hLO inh	IMPase Li inh	PNC inhibitor
N/C(=N\OC(=O)CCCCCN1C(=O)c2ccccc2C1=O)c1ccccc1	13µM*	3	7%	-3%	17%	?
Cc1c(C(=O)N2CCCCCC2)nnn1-c1nonc1N	32µM*	1	1%	2%	10%[38.3 µM]	60
COC(=O)[C@H](COC(C)(C)C)NC(=O)O[C@H]1C(=O)c2ccc(OC)cc2O[C@@H]1c1ccc2c(c1)OCO2	-10%	/	/	/	21%	/
C/C(=N/NS(C)(=O)=O)c1ccc2ccccc2c1	-11%	0	-12%	1%	-4%[38.3 µM]	-103*
CC1CCN(S(=O)(=O)c2ccc(NC(=O)CSc3ncccc3C(=O)O)cc2)CC1	14µM*	-5	-6%	0%	24%[38.3 µM]	14
CCOC(=O)c1ccccc1NC(=O)CSc1nccn1C	-10%	-4	/	1%	0%	-100*
CCn1c(-c2ccc(C(C)(C)C)cc2)n[nH]c1=S	?	2[1.84 µM]	5%[11.4 µM]	-5%	18%[38.3 µM]	-89*
Cc1oc2c(O)c(O)ccc2c(=O)c1-c1cnn(-c2ccccc2)c1	18µM*	8	?	?	37%[38.3 µM]	?
O=C(Nc1ccc(N2CCOCC2)c(Cl)c1)c1ccc(Cl)cc1	/	/	/	/	19%	/
CCOc1ccc(-c2nnc(Nc3ccc(S(N)(=O)=O)cc3)c3ccccc23)cc1	/	-2	/	/	/	/
CCN(CC)S(=O)(=O)c1ccc(N2CCCC2)c(NC(=O)Cc2ccc(OC)cc2)c1	/	/	/	/	19%	/
Cc1ccsc1/C=N/n1c(C2CCCCC2)n[nH]c1=S	13µM*	14	/	-3%	4%	0
COc1cc2c(C(=O)NCc3ccc4c(c3)OCO4)cn(CC(C)C)c(=O)c2cc1OC	-3%	-2	2%	2%	5%	-113*
c1ccc(-c2ccn3nnnc3n2)cc1	-18%	-11	/	0%	1%	-100*
Cc1nnn(C23CC4CC(CC(C(=O)NN)(C4)C2)C3)n1	2%	/	/	-4%	4%	-114*
Cc1ccccc1-c1nc(CSc2nc3c(c(=O)[nH]2)CCC3)c(C)o1	4.5µM*	/	/	0%	-2%	73
COc1ccc(OCC(=O)N2CCN(C(=O)c3cccc(OC)c3)CC2)cc1	/	4	/	/	/	/
Cc1nc(SCC(=O)NCc2ccccc2)c2oc3ccccc3c2n1	-1%	0	?	4%	?	11
c1ccc2c(c1)OCCOCCOCCOCCOCCOc1ccccc1OCCOCCOCCO2	-3%	/	/	4%	2%	44
CC(=O)NC(Cc1c[nH]c2ccccc12)C(=O)OCC(=O)Nc1cc(C)on1 (configuration not stated)	-1%	5[1.84 µM]	6%[11.4 µM]	0%	27%[38.3 µM]	-92*
COc1ccccc1/C=C/C=N/n1c(-c2cc(C)[nH]n2)n[nH]c1=S	14µM*	/	/	-3%	-1%	8
Cc1ccc(NC(=O)c2cc(N3C(=O)C=CC3=O)ccc2N2CCOCC2)cc1Cl	1.3µM*	/	/	?	14%	71
COc1cccc(Oc2nnnn2-c2ccccc2)c1	/	4	2%	-11%	/	-9
O=C(O)c1ccc2cc(-c3ccc(O)c(C45CC6CC(CC(C6)C4)C5)c3)ccc2c1	?	/	7.9µM*	?	3%	/
CCOc1ccccc1NC(=S)Nc1ccccc1F	-17%	-1[1.84 µM]	1%[11.4 µM]	-12%	27%[38.3 µM]	?
SMILES	HPGD block	IMPase inh	15-hLO-2 inh	12-hLO inh	IMPase Li inh	PNC inhibitor
COc1ccc(-c2nn(-c3ccccc3)cc2/C=N/NC(N)=S)cc1OC	-28%	/	/	?	5%	-112*
CCC(OC(=O)c1nsc(Cl)c1Cl)C(=O)NCc1ccco1 (configuration not stated)	10µM*	-7	1%	-1%	18%[38.3 µM]	-16
CON(c1nc(N(C)C)nc(N(C)C)n1)S(=O)(=O)c1ccccc1Cl	-17%	2	-3%	1%	3%[38.3 µM]	-100*
S=c1[nH]nc(COc2ccccc2)n1/N=C/C=C/c1ccccc1	5µM*	6	/	-25%	-12%	0
CC(C)CNC1=CC(=O)CC(c2ccco2)C1 (configuration not stated)	-24%	-2	-16%	-17%	8%[38.3 µM]	-81*
Cc1ccc(-c2cc(C(F)(F)F)n3ncc(-c4ccc(Cl)cc4)c3n2)cc1	/	-1	/	/	/	/
CCN(CC)C(=O)c1ccc2c(=O)n(CCOC)c(=S)[nH]c2c1	14µM*	-2	-2%	-2%	3%[38.3 µM]	22
O=C1CS/C(=C/C(=O)c2ccccc2)N1	20µM*	-3	-9%	1%	-15%[38.3 µM]	?
COc1cccc(Oc2cn[nH]c2-c2ccc(O)cc2O)c1	-22%	1	-4%	-27%	13%[38.3 µM]	-86*
COc1ccc(CCN(C)CCc2ccc(OC)c(OC)c2)cc1OC	-13%	3	26%	-3%	18%	/
O=c1c2oc3ccccc3c2[nH]c(=S)n1-c1ccc(F)cc1	/	/	/	/	11µM*	/
O=C(CSc1ccc(-c2nc3ccccc3[nH]2)cn1)Nc1ccc2c(c1)OCCO2	?	0[1.84 µM]	6%[11.4 µM]	-4%	8.9µM*	?
CCCn1c2c(c(O)c(C(=O)NCCCN(CC)CC)c1=O)CCCC2	-13%	-3	/	33%	9%	-100*
CC(C)[C@H]1C(=O)C(C(N)=O)=C(O)[C@]2(O)C(=O)C3=C(O)c4c(O)ccc(N(C)C)c4C[C@H]3C[C@@H]12	/	1	9%	-1%	/	/
O=C(/C=C/c1ccccc1Cl)c1cccnc1	28µM*	5	-9%	-3%	37%[38.3 µM]	5
Cc1cc(NC(=O)c2ccccc2Oc2ccccc2)no1	-13%	-2	2%	-5%	5%[38.3 µM]	31
O=c1cc(O)cc(/C=C/c2ccc(O)c(O)c2)o1	?	/	/	/	40%	/
Cc1cc(C#N)c(C)n1-c1cc(S(=O)(=O)N2CCOCC2)ccc1N1CCCC1	7.9µM*	24	?	-7%	-1%[38.3 µM]	-27

High-throughput results as filed in PubChem.
